# Assay outcomes: PubChem BioAssay, National Center for Advancing Translational Sciences (NCATS)
# Pol iota inh – qHTS for Inhibitors of Polymerase Iota; DNA polymerase iota (Homo sapiens), Q9UNA4; Pol iota fluorescent replication assay, 10 min; Potency, µM (top dose mostly 115 µM), inactives show at the top dose activity, negative = inhibition, actives largely listed as inhibitors; 390,000 tested, 1% active
#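 Fluorescent replication assay read twice, at 0 min and 10 min after adding 50 nM (final) substrate. Enzyme (10 nM) and compounds were first incubated 15 min at room temperature; enzyme-free buffer wells were negative controls.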
# POLH inh – qHTS for Inhibitors of Polymerase Eta; 390,000 tested, 1.2% active; DNA polymerase eta (Homo sapiens), Q9Y253; Potency, µM (highest dose often 114 µM), for inactives: top-dose activity change, negative = inhibition, usual class: inhibitors; recombinant Pol eta, fluorescent DNA replication assay; AID 588591, 2011; note: % is set by controls: 0 for no effect and ±100 for the full control effect
#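 Pol eta (10 nM) was preincubated with compounds for 15 min at room temperature, after which fluorescent replication substrate (50 nM final) was added to start the reaction. Fluorescence was read kinetically at 0 and 10 min.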
# POLK inh – qHTS for Inhibitors of Polymerase Kappa; DNA polymerase kappa (Homo sapiens), Q9UBT6; purified Pol kappa, fluorescent DNA synthesis assay, 10 min; Potency, µM (highest dose often 107 µM), for the others: at the highest dose activity, negative = inhibition, hits mostly inhibitors; 400,000 tested, 0.53% active; AID 588579, 2011; note: % is set by controls: 0 for no effect and ±100 for the full control effect
#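 Here, compound and 10 nM enzyme are combined for 15 min at room temperature; adding 50 nM substrate (final) starts DNA synthesis, tracked by fluorescence at 0 and 10 min against buffer-only wells.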
# Pol beta inh – qHTS Assay for Inhibitors of DNA Polymerase Beta. P06746. Pol beta primer extension/strand displacement, fluorescence kinetic. 340,000 tested, 1.3% active. Potency, µM (titrated, usually from 114 µM), for inactives: top-dose activity change, negative = inhibition, most hits filed as inhibitors; note: % is set by controls: 0 for no effect and ±100 for the full control effect
#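 Homogeneous kinetic assay of primer extension and strand displacement by 10 nM Pol beta, preincubated 15 min at room temperature with compound before 50 nM substrate (final) was added. Read at 0 and 10 min; four-parameter Hill fit.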
# FEN1 inh-1 – qHTS Assay for the Inhibitors of Human Flap endonuclease 1 (FEN1); P39748; Recombinant FEN1 flap cleavage, fluorescence, 15 min; Potency, µM (doses to about 114 µM), inactives show at the top dose activity change, negative = inhibition, most hits filed as inhibitors; 390,000 tested, 0.35% active; note: % is set by controls: 0 for no effect and ±100 for the full control effect; nearly all actives have a fitted effect of over 65% in size
#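 Enzyme 10 nM, 15 min RT preincubation with compound; start with substrate 50 nM final; reads at 0 and 15 min; qHTS titration, four-parameter Hill fit.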
# TDP1 inh – qHTS Assay for Inhibitors of Tyrosyl-DNA Phosphodiesterase (TDP1) | Tyrosyl-DNA phosphodiesterase 1 (Homo sapiens), Q9NUW8 | recombinant TDP1, AlphaScreen DNA substrate cleavage | Potency, µM (doses to about 130 µM), for the others: top-dose activity change, negative = inhibition, usual class: inhibitors | 350,000 tested, 0.28% active | AID 485290, 2010; note: % is set by controls: 0 for no effect and ±100 for the full control effect; nearly all actives have a fitted effect of over 40% in size
#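 Recombinant human Tdp1 (E. coli-expressed, 1 nM final) preincubated with compounds 15 min at room temperature, then 5'-biotin/3'-phosphotyrosine-FITC DNA substrate (15 nM final) added for 5 min. AlphaScreen beads (10 ug/ml final) added 10 min; cleavage lowers signal.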
# FEN1 inh-2 – qHTS Assay for the Inhibitors of FEN1: Confirmatory Assay for Cherry-picked Compounds; shares compounds with FEN1 inh-1; FEN1 flap cleavage, TAMRA/BHQ2 fluorogenic DNA substrate; Potency, µM, most hits filed as inhibitors; 880 tested, 79% active; AID 720498, 2013; note: nearly all actives have a fitted effect of over 60% in size
# * hit, by the source's call; ? = inconclusive; . = no result given; [ ] = another dose, or the depositor's remark. In the library only some 2.4% were active in any assay of this set; here they are far more common. Calls come from the whole dose curve; as a rule, active = well fitted curve in the direction sought with a large enough effect; inconclusive = small, poorly fitted or top-dose-only effect, or another doubt; inactive = no such curve, though single readings can be large; an effect the other way counts as inactive or inconclusive. Potency is the fitted concentration of half-maximal effect.
SMILES,Pol iota inh,POLH inh,POLK inh,Pol beta inh,FEN1 inh-1,TDP1 inh,FEN1 inh-2
CN(C)CCCN1C(=O)c2cccc3cccc(c23)C1=O,25.9%,-5.2%,-21.2%,?,?,0.6%,67.5*
CC(=O)c1cccc(NC(=O)c2ccc([N+](=O)[O-])o2)c1,79.4µM*,-14.0%,-21.8%,.,-1.3%,.,42.6*
COc1cc(/C=C/C(=O)OCC(=O)NC(=O)C2COc3ccccc3O2)ccc1OC(F)F (stereo not given),-9.4%,-24.4%,-29.4%,.,13.7%,-5.1%,.
Cc1ccc(S(=O)(=O)N(Cc2ccccc2)Cc2ccco2)cc1,-15.0%,-4.3%,-25.3%,-7.3%,-22.4%,3.1%,.
CCCC[C@@H]1C[C@H]1C(NC(=O)Cc1ccccc1)c1ccc(Cl)cc1 (stereo not given in full),.,.,.,.,.,-0.9%,.
O=C(Nc1ccccc1-c1cn2c(CN3CCNCC3)csc2n1)c1cnc2ccccc2n1,-28.6%,.,-23.5%,.,28.2µM*,.,23.9*
Cc1ccc2nc(Cl)c3cc(C(=O)NCCCN4CCCC4)sc3c2c1,-12.5%,-2.6%,4.2%,-3.9%,22.4µM*,2.6%,47.8*
Cc1ccc(NC(=O)CN(c2ccccc2)S(=O)(=O)N(C)C)cc1C,-11.8%,-12.2%,-0.9%,7.2%,6.9%,-1.3%[56.1 µM],.
CN(C)CCNc1ccc2nnn3c4ccc(O)cc4c(=O)c1c23,?,?,-42.1%,.,12.6µM*,.,8.49*
